Screening results from PubChem.
MEKK3 PB1 HTS: modulators (inhibitors or enhancers) of MEK5 binding to human MEKK3 PB1 domain; Q99759; bead-based flow cytometry, Alexa488-MEK5 binding to MEKK3; actives lie on both sides; 0 = blocked by unlabeled MEK5, 100 = vehicle; binding response (% of control), % at 10 µM; 290,000 compounds, 1.4% hits;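 active means binding response more than 3 SD above or below the average of its plate-row segment, actives on both sides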;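 further: Alexa488 bead fluorescence after subtracting the streptavidin-only scavenger bead signal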
Rce1 inh: blocks yeast Ras-converting enzyme; Q03530; yeast membranes, quenched prenylated peptide cleavage fluorescence; calls only; 290,000 compounds, 0.27% hits; AID 2563;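 active means fall in fluorescence gain of 50% or more versus controls, with final raw signal at or below 3038400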
Target sequence (Q03530 whole entry, looked up): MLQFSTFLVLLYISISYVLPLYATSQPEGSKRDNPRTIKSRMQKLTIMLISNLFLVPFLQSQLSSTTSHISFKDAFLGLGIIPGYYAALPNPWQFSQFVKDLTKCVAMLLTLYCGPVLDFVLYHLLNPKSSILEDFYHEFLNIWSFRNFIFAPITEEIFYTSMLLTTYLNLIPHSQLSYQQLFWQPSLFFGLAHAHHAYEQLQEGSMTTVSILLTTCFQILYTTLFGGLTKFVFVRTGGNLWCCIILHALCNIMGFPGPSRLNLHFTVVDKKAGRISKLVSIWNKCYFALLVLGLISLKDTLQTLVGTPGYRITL
UBC13 polyUb: human UBC13 polyubiquitination inhibition. P61088. UBC13 polyubiquitin chain formation, TR-FRET. inhibition, % at 20 µM. 330,000 compounds, 0.47% hits; in the data active means inhibition above about 45%, passing the limit was not always enough
Target sequence (P61088 whole entry, looked up): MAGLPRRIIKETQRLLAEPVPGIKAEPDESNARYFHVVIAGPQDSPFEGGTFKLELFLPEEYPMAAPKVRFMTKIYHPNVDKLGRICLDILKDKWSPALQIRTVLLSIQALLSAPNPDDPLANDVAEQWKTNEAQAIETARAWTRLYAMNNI
MEKK2 WT-MEK5: raises or lowers MEK5 binding to wildtype human MEKK2 PB1 domain. 290,000 compounds, 1.1% hits. binding response (% of control), % at 10 µM. bead flow cytometry, Alexa488-MEK5 binding to MEKK2 WT; actives lie on both sides. AID 1531. Q9Y2U5; in the data active means binding response below about 67% or above about 130%
MEKK2mut PB1 HTS: signal of MEK5 binding to mutant human MEKK2 PB1 domain. bead flow cytometry, Alexa488-MEK5 binding to MEKK2 mutant. percent response, % at 10 µM. 290,000 compounds, 0.35% hits. AID 1530; in the data active means percent response above about 24%, passing the limit was not always enough
MEKK2wt confirm: raises or lowers MEK5 binding to wildtype human MEKK2, retest; shares compounds with MEKK3 PB1 HTS; bead flow cytometry, Alexa488-MEK5 binding to MEKK2 WT; actives lie on both sides; binding response (% of control), % at 10 µM; 5,900 compounds, 2.4% hits; in the data active means binding response below about 16% or above about 210%; inactive means in between
MEKK2mut-MEK5: signal of MEK5 binding to mutant human MEKK2, retest; shares compounds with MEKK3 PB1 HTS; bead flow cytometry, Alexa488-MEK5 binding to MEKK2 mutant; percent response, % at 10 µM; 5,900 compounds, 2% hits; AID 1893; in the data active means percent response mostly above about 71%, no sharp cut-off; inactive means mostly below about 38%;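 further: higher means compound restores mutant binding toward wildtype level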
MEKK3-MEK5 inh: confirmation of inhibitors of MEK5 binding to human MEKK3 | bead flow cytometry, Alexa488-MEK5 binding to MEKK3; hits give low values | 5,900 compounds, 1.8% hits | binding response (% of control), % at 10 µM | shares compounds with MEKK3 PB1 HTS;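 active means binding response below 72% of control, or above a set upper limit, though filed actives all read lower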
Of the large screens only hits and unclear results are named; the others gave an inactive call (follow-up assays come after a bar, where shown); [ ] = remark or other dose. Compounds with a hit are over-represented: about 2.5% of the library has one in this group of screens.

Cc1ccccc1-n1c(SCC(=O)N/N=C/C=C/c2ccccc2[N+](=O)[O-])nc2ccccc2c1=O	MEKK3 PB1 HTS 134 | MEKK2wt confirm inactive | MEKK2mut-MEK5 inactive | MEKK3-MEK5 inh inactive
NC(=O)COC(=O)c1ccccc1OCc1ccccc1Cl	MEKK2 WT-MEK5 640, MEKK2mut PB1 HTS 457 | MEKK2wt confirm inactive | MEKK2mut-MEK5 inactive | MEKK3-MEK5 inh inactive
O=C(Cn1c(NCCCO)nc2ccccc21)c1ccc(Cl)cc1	none
COc1ccccc1CCNC(=O)C(=O)NCC1OCCN1S(=O)(=O)c1ccc(OC)c(OC)c1 (stereo unspecified)	none
CN(C)c1ccc(/C=C/C(=O)c2cccc(Br)c2)cc1	MEKK2 WT-MEK5 63[inhibitor] | MEKK2wt confirm inactive | MEKK2mut-MEK5 inactive | MEKK3-MEK5 inh inactive
Cc1[nH]c(-c2ccccn2)nc(=S)c1Cl	none
CCOc1ccccc1N(CC(=O)OC)S(=O)(=O)c1ccccc1	MEKK3 PB1 HTS 126 | MEKK2wt confirm inactive | MEKK2mut-MEK5 inactive | MEKK3-MEK5 inh inactive
Cc1ccc(NS(=O)(=O)c2cc([N+](=O)[O-])ccc2N/N=C/c2sc(N3CCOCC3)nc2-c2ccccc2)c(C)c1	MEKK3 PB1 HTS 10.0[inhibitor] (no result: MEKK2 WT-MEK5) | MEKK2wt confirm inactive | MEKK2mut-MEK5 inactive | MEKK3-MEK5 inh inactive
Clc1cccc(-c2sc(Nc3ccccc3)n[n+]2-c2ccccc2)c1Cl	MEKK2 WT-MEK5 135 | MEKK2wt confirm inactive | MEKK2mut-MEK5 inactive | MEKK3-MEK5 inh inactive
O=C(CNC(=O)c1ccc(N2C(=O)c3ccccc3C2=O)cc1)OCC(=O)c1ccccc1	none
CCCNC(=O)Cn1nc([N+](=O)[O-])c([N+](=O)[O-])c1C	MEKK3 PB1 HTS 60[inhibitor], MEKK2 WT-MEK5 58[inhibitor] | MEKK2wt confirm inactive | MEKK2mut-MEK5 inactive | MEKK3-MEK5 inh inactive
C/C(=N\NC(=O)CNC(=O)C(c1ccccc1)c1ccccc1)c1ccc(C(C)(C)C)cc1	MEKK3 PB1 HTS 162 | MEKK2wt confirm inactive | MEKK2mut-MEK5 inactive | MEKK3-MEK5 inh inactive
CC(=O)c1cccc(NC(=O)C(C)OC(=O)CN2C(=O)NC(C)(C)C2=O)c1 (stereo unspecified)	none (no result: MEKK3 PB1 HTS, Rce1 inh, MEKK2 WT-MEK5, MEKK2mut PB1 HTS)
CN(CCOc1ccccc1)C(=O)C1CCN(C(=O)c2ccc(F)cc2)CC1	none
O=C1OC(c2ccccc2)=C/C1=C/N1CCOCC1	none
CC1=Cc2ccccc2C(C#N)N1C(=O)c1ccccc1 (stereo unspecified)	none
COC(=O)c1ccc(N2CCN(S(=O)(=O)c3ccc(C)cc3)CC2)c([N+](=O)[O-])c1	none
O=C(NCc1ccccc1)NC(=O)c1ccccc1F	none
Cn1cccc1/C=N/NC(=O)CSc1nc2ccccc2n1C	none
CC(=O)c1ccc(OCC(=O)N(C)CC(=O)Nc2ccc(N3CCOCC3)cc2)cc1	none (no result: MEKK3 PB1 HTS, Rce1 inh, MEKK2 WT-MEK5, MEKK2mut PB1 HTS)
Cc1ccccc1CCN(C(=O)Cn1nnc2ccccc21)C(C(=O)NC(C)(C)C)c1ccsc1 (stereo unspecified)	MEKK3 PB1 HTS 76[inhibitor] | MEKK2wt confirm inactive | MEKK2mut-MEK5 inactive | MEKK3-MEK5 inh inactive
CCC1(c2ccccc2)NC(=O)N(CC(=O)Nc2cc(S(=O)(=O)N3CCCCC3)ccc2OC(C)C)C1=O (stereo unspecified)	none (no result: MEKK3 PB1 HTS, MEKK2 WT-MEK5, MEKK2mut PB1 HTS)
Cc1ccc(S(=O)(=O)CCc2ccncc2)cc1	none
Cc1cc[n+](CC[n+]2ccc(C)cc2)cc1	none (no result: MEKK3 PB1 HTS, MEKK2 WT-MEK5, MEKK2mut PB1 HTS)
O=C(CN1C(=O)COc2ccccc21)c1cccc(Cl)c1	none
COC(=O)c1ccc2c(=O)n(CCCCCC(=O)N3CCN(c4ccccc4)CC3)c(=O)[nH]c2c1	MEKK3 PB1 HTS 122 | MEKK2wt confirm inactive | MEKK2mut-MEK5 inactive | MEKK3-MEK5 inh inactive
COc1cc(Br)c(-c2sc(Nc3ccccc3)n[n+]2-c2ccc(F)cc2)cc1OC	MEKK2mut PB1 HTS 34 | MEKK2wt confirm inactive | MEKK2mut-MEK5 inactive | MEKK3-MEK5 inh inactive
Clc1ccc(OCCCNCc2ccccc2)c(Br)c1	MEKK2 WT-MEK5 153.0 | MEKK2wt confirm inactive | MEKK2mut-MEK5 inactive | MEKK3-MEK5 inh inactive
Cc1c(CN2CCC(CO)(CCOc3ccccc3)CC2)[nH]c2c(Cl)cccc12	MEKK2 WT-MEK5 240 | MEKK2wt confirm inactive | MEKK2mut-MEK5 inactive | MEKK3-MEK5 inh inactive
COc1cc(/C=N/NC(=O)CN(Cc2ccccc2)S(=O)(=O)c2ccc3c(c2)OCCO3)ccc1O	MEKK3 PB1 HTS 136 | MEKK2wt confirm inactive | MEKK2mut-MEK5 inactive | MEKK3-MEK5 inh inactive
O=C1NC(=O)C2(COC(c3cccnc3)OC2)S1 (stereo unspecified)	none
Cc1c(Cl)cccc1-n1c(SCC(=O)N2CCC(C(=O)O)CC2)nnc1-c1ccncc1	none
CN(C)c1ccc(/C=N\Nc2nc(-c3ccccc3)cc(=O)[nH]2)cc1	MEKK3 PB1 HTS 59[inhibitor] | MEKK2wt confirm inactive | MEKK2mut-MEK5 inactive | MEKK3-MEK5 inh inactive
CN1CCc2c(sc3c2C(=O)NC(c2ccc(-c4cccc(Cl)c4)o2)N3)C1 (stereo unspecified)	MEKK2 WT-MEK5 170 | MEKK2wt confirm inactive | MEKK2mut-MEK5 inactive | MEKK3-MEK5 inh inactive
CN(C)S(=O)(=O)c1ccc(NC(=O)C2CC3C=CC2C3)cc1 (stereo unspecified)	MEKK3 PB1 HTS 3.0[inhibitor], MEKK2 WT-MEK5 9.0[inhibitor] | MEKK2wt confirm inactive | MEKK2mut-MEK5 inactive | MEKK3-MEK5 inh inactive
CN1C(=O)C(=O)/C(=C(/O)c2ccccc2)C1c1ccc(Br)cc1 (stereo unspecified)	none
Cc1ccc(Cl)cc1NC(=O)[C@@H]1CCC(=O)N1C1OC(=O)c2ccccc21 (stereo partly specified)	none
CC1CCN(Cc2ccc(NC(=O)C3CCN(c4nnc(-n5cccc5)s4)CC3)cc2)CC1	MEKK2 WT-MEK5 231, MEKK2mut PB1 HTS 78 | MEKK2wt confirm inactive | MEKK2mut-MEK5 inactive | MEKK3-MEK5 inh inactive
COc1ccccc1C(=O)N1CCCC1(C#N)c1ccccc1 (stereo unspecified)	none
COc1ccc2[nH]c3c(N4CCc5ccccc5C4)ncnc3c2c1	MEKK2 WT-MEK5 189 | MEKK2wt confirm inactive | MEKK2mut-MEK5 inactive | MEKK3-MEK5 inh inactive
CCCC1/C(=N/O)CC(c2ccccc2)NC1c1ccccc1 (stereo unspecified)	MEKK3 PB1 HTS 4.0[inhibitor], MEKK2 WT-MEK5 7.0[inhibitor] | MEKK2wt confirm inactive | MEKK2mut-MEK5 inactive | MEKK3-MEK5 inh inactive
COc1ccc(CNC(=O)CN2CCC(NC(=O)c3ccc(OC)cc3)CC2)cc1	none
O=S(=O)(c1ccccc1)N1N=C(c2ccccc2)CC1c1ccco1 (stereo unspecified)	none (no result: UBC13 polyUb)
O=C(O)CCC(=O)NCc1c(Cl)cccc1Sc1ccc(Cl)cc1	none
CCOC(=O)c1c(NC(=O)C[n+]2ccc(Cc3ccccc3)cc2)sc(C)c1C	MEKK2 WT-MEK5 138 | MEKK2wt confirm inactive | MEKK2mut-MEK5 inactive | MEKK3-MEK5 inh inactive
Cc1cc(C)nc(NC(=O)c2ccc([N+](=O)[O-])o2)n1	MEKK3 PB1 HTS 128 | MEKK2wt confirm inactive | MEKK2mut-MEK5 inactive | MEKK3-MEK5 inh inactive
CC(C)C(=O)Nc1nnc(SCC(=O)NC2CC2)s1	MEKK3 PB1 HTS 7.0[inhibitor], MEKK2 WT-MEK5 11.0[inhibitor] | MEKK2wt confirm inactive | MEKK2mut-MEK5 inactive | MEKK3-MEK5 inh inactive
